From the supplement of paper PMC11732987, “Enantioselective OTUD7B fragment discovery through chemoproteomics screening and high-throughput optimisation” (Communications Chemistry, 2025)

Columns and labels:
Assay in all cases: log2 ratio of Biotin-Ahx-Ub-VS probe labelling (fragment/DMSO); higher = less target engagement (more negative = stronger competition), active = hit call of the paper (q ≤ 0.05, log2 ratio ≤ -1)
Conditions in all cases: compound concentration: 200 uM; treatment time: 3 h
USP42 = molecular target: T1, USP42 (UniProt Q9H9J4)
T1 sequence (whole entry): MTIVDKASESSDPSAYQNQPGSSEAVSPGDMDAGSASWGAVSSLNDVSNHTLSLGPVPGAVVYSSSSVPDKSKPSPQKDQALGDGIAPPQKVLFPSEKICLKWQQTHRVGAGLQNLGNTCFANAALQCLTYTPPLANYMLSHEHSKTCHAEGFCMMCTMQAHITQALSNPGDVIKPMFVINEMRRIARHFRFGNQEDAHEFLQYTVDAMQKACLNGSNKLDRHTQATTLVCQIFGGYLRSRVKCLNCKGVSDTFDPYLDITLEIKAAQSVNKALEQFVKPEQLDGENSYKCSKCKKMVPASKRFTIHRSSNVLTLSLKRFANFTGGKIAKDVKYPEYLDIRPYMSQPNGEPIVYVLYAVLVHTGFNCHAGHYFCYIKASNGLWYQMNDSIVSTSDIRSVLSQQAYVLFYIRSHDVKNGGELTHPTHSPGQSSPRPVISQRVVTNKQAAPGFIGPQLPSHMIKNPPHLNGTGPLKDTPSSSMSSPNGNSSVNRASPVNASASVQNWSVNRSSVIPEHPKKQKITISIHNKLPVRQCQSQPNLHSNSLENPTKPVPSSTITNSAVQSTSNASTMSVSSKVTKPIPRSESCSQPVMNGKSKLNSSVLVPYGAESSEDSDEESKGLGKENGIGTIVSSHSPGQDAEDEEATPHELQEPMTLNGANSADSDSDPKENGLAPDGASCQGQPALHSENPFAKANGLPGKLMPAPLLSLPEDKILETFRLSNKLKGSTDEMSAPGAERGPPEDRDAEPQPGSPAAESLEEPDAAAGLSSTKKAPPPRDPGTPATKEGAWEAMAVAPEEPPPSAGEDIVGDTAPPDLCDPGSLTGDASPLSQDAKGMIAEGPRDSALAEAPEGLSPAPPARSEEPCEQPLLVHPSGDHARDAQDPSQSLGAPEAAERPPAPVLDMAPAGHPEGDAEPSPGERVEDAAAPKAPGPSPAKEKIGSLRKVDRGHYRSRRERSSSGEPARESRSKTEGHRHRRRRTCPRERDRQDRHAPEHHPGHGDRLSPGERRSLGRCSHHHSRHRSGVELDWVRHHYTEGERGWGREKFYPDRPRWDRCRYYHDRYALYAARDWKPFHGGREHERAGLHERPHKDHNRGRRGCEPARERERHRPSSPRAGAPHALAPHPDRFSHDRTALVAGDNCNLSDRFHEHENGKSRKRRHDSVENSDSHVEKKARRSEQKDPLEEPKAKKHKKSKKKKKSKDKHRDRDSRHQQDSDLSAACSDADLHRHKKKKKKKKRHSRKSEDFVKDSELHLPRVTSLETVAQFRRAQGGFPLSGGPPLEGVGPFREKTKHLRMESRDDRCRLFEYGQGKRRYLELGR
Outline: (§1)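 Average log2 ratios of fragment over vehicle were obtained by unpaired t-test from global-median-normalised Spectronaut label-free quantities. Proteins with ≥2 unique peptides were included. HEK293T lysate (495 µg per sample) was treated in triplicate with fragment at 200 µM or vehicle for 3 h, then with Biotin-Ahx-Ub-VS at 0.5 µM final for 1 h, and labelled DUBs were NeutrAvidin-enriched and run by diaPASEF LC-MS/MS.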

USP46 = USP46 (UniProt P62068)
Sequence of USP46 (P62068 whole entry): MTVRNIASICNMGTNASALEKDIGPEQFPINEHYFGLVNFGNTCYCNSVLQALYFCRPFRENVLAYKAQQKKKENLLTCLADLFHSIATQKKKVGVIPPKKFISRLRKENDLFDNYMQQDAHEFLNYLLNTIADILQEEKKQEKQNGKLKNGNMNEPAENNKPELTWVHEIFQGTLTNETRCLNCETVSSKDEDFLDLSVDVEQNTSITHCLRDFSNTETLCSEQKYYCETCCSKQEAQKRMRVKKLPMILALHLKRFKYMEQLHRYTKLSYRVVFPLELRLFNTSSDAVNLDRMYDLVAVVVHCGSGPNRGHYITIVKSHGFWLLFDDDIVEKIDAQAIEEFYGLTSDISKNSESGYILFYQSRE
Outline: as §1

USP47 = molecular target: T2, USP47 (UniProt Q96K76)
T2 sequence (whole entry): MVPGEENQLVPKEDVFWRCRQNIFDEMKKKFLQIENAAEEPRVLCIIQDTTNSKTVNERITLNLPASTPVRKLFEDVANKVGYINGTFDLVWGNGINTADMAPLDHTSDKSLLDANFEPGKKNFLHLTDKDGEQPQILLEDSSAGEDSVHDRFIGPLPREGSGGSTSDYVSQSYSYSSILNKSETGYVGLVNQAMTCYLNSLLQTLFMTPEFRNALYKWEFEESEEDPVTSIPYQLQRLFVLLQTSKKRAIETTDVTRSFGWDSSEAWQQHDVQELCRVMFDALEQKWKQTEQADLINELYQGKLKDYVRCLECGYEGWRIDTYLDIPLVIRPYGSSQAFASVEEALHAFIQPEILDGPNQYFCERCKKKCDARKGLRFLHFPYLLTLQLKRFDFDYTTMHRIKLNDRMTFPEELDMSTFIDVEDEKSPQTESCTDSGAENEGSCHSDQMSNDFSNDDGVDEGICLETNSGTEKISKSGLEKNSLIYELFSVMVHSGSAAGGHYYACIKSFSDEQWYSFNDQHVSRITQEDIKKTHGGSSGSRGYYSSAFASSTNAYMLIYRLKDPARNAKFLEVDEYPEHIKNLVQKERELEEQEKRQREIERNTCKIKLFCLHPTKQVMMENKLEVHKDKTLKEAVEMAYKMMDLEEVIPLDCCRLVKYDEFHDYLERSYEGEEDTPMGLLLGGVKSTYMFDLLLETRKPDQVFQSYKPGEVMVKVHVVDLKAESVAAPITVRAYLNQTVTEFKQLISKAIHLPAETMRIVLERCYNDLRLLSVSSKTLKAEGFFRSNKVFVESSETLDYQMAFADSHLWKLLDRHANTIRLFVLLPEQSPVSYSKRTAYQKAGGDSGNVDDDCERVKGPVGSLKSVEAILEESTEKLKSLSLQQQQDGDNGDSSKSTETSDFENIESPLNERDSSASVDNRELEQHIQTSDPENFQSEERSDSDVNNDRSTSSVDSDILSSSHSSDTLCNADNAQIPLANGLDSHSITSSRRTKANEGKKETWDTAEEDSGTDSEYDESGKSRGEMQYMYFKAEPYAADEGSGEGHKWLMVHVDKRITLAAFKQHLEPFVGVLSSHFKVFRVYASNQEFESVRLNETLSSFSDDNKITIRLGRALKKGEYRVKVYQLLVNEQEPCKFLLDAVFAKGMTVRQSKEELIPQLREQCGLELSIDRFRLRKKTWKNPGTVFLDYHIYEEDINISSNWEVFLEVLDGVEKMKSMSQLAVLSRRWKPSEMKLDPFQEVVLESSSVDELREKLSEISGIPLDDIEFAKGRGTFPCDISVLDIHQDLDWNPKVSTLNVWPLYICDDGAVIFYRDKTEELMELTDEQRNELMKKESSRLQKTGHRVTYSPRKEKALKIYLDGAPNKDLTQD
Outline: as §1

USP48 = molecular target: T3, USP48 (UniProt Q86UV5)
T3 sequence (whole entry): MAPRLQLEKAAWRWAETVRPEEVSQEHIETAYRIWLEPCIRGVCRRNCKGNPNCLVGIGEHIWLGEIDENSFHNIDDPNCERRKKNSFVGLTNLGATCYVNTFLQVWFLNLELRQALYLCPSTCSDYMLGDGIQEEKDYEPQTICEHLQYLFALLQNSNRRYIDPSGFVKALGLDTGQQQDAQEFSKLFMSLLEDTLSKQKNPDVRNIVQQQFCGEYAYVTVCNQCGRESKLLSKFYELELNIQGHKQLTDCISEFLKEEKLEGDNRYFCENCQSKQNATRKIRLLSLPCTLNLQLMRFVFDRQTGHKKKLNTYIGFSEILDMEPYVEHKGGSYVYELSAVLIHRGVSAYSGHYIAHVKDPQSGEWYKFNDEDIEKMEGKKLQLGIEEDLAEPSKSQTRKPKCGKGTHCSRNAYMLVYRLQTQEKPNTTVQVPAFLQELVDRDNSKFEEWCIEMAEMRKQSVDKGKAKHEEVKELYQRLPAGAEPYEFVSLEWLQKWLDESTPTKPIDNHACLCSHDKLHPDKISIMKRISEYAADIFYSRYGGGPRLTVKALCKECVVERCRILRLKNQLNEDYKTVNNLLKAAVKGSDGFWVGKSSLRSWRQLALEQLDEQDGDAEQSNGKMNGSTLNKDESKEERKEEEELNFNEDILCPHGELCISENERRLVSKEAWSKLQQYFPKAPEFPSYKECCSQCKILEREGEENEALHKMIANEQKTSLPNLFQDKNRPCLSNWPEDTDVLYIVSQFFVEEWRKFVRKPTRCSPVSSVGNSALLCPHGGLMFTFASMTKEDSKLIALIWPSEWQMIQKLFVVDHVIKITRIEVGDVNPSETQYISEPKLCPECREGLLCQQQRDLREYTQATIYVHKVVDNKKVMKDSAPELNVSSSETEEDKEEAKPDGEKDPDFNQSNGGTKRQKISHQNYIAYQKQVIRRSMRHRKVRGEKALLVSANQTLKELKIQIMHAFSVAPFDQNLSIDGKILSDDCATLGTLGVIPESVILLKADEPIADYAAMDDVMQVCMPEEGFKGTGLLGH
Outline: as §1

USP5 = molecular target: T4, USP5 (UniProt P45974)
T4 sequence (whole entry): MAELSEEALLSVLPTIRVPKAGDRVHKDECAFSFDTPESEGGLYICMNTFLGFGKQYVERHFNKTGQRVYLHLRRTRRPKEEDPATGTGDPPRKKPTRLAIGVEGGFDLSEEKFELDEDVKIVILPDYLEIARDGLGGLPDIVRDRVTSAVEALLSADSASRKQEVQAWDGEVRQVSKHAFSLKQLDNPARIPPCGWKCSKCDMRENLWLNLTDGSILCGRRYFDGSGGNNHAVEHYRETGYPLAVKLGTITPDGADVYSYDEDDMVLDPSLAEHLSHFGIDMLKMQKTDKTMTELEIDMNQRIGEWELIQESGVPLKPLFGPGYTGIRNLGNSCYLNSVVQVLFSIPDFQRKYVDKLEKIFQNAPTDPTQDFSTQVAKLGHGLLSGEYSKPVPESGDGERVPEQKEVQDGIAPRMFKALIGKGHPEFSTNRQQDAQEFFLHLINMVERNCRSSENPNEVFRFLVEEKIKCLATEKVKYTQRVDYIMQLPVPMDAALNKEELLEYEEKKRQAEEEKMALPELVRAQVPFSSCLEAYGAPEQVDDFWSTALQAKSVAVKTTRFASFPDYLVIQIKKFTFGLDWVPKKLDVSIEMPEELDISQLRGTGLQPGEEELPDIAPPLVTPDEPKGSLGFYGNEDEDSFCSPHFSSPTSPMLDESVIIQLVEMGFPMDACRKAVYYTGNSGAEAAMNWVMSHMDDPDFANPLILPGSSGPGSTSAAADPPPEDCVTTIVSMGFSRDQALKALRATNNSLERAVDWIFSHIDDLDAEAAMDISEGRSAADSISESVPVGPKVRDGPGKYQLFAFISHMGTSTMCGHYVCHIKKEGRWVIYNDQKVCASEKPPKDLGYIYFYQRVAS
Outline: as §1

USP54 = USP54 (UniProt Q70EL1)
Outline: as §1

USP7 = USP7 (UniProt Q93009)
Sequence of USP7 (Q93009 whole entry, looked up): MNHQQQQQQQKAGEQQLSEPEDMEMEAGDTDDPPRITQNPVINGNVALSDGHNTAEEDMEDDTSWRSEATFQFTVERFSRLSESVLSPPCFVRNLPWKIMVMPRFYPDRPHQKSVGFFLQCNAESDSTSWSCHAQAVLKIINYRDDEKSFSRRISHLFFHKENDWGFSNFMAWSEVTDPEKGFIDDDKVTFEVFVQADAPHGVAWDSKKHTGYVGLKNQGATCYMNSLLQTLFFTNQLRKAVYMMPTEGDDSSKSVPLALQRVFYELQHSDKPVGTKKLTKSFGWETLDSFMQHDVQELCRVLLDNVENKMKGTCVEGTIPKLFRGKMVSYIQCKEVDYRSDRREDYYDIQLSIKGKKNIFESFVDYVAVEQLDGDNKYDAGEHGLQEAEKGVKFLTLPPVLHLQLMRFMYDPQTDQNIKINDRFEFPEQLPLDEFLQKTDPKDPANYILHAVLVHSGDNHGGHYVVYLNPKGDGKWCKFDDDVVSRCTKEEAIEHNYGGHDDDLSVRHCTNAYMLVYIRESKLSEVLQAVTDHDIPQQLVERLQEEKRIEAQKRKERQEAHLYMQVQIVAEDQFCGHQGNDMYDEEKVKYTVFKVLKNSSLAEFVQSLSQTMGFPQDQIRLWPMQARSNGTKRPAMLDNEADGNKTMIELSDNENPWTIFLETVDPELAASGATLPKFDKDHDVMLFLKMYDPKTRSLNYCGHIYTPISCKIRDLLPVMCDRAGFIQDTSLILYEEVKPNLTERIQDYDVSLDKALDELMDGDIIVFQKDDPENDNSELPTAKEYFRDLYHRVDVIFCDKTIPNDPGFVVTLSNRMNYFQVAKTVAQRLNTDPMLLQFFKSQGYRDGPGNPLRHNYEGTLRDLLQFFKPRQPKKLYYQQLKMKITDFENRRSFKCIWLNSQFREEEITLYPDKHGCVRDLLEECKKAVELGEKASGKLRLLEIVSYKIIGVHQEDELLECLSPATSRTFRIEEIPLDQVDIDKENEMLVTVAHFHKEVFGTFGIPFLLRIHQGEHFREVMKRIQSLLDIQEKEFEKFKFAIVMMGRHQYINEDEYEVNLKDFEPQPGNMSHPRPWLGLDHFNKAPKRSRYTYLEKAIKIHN
Outline: as §1

USP8 = molecular target: T5, USP8 (UniProt P40818)
T5 sequence (whole entry): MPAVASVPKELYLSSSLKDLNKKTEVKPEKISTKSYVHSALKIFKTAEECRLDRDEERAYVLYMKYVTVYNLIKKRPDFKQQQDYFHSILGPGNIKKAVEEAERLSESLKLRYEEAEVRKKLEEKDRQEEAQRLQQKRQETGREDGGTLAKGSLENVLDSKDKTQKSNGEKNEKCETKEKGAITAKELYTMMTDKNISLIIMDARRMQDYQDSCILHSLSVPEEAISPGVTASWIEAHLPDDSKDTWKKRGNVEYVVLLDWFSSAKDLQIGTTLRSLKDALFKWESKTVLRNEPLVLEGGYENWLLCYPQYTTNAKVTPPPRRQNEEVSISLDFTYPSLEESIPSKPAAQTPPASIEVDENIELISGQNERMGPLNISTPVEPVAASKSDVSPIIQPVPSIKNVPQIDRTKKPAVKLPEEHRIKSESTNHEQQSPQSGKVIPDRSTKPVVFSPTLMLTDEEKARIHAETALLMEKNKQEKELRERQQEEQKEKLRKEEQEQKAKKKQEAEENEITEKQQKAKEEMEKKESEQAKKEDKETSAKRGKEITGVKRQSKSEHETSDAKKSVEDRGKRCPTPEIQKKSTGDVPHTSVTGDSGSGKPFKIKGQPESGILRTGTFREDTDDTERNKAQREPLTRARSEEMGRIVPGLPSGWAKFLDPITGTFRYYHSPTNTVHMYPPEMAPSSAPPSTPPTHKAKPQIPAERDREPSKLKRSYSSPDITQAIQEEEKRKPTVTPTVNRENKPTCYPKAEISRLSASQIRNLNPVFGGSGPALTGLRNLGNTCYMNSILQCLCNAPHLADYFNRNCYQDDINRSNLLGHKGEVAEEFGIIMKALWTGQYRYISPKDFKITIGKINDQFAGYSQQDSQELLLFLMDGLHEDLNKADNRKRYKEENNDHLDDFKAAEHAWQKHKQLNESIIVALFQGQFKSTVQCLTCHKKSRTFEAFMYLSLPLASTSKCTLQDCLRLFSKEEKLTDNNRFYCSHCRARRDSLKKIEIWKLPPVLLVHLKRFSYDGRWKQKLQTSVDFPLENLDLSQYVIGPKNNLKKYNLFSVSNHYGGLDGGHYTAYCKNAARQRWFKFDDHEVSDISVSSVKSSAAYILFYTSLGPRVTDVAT
Outline: as §1

USP9X = USP9X (UniProt Q93008)
Sequence of USP9X (Q93008 whole entry): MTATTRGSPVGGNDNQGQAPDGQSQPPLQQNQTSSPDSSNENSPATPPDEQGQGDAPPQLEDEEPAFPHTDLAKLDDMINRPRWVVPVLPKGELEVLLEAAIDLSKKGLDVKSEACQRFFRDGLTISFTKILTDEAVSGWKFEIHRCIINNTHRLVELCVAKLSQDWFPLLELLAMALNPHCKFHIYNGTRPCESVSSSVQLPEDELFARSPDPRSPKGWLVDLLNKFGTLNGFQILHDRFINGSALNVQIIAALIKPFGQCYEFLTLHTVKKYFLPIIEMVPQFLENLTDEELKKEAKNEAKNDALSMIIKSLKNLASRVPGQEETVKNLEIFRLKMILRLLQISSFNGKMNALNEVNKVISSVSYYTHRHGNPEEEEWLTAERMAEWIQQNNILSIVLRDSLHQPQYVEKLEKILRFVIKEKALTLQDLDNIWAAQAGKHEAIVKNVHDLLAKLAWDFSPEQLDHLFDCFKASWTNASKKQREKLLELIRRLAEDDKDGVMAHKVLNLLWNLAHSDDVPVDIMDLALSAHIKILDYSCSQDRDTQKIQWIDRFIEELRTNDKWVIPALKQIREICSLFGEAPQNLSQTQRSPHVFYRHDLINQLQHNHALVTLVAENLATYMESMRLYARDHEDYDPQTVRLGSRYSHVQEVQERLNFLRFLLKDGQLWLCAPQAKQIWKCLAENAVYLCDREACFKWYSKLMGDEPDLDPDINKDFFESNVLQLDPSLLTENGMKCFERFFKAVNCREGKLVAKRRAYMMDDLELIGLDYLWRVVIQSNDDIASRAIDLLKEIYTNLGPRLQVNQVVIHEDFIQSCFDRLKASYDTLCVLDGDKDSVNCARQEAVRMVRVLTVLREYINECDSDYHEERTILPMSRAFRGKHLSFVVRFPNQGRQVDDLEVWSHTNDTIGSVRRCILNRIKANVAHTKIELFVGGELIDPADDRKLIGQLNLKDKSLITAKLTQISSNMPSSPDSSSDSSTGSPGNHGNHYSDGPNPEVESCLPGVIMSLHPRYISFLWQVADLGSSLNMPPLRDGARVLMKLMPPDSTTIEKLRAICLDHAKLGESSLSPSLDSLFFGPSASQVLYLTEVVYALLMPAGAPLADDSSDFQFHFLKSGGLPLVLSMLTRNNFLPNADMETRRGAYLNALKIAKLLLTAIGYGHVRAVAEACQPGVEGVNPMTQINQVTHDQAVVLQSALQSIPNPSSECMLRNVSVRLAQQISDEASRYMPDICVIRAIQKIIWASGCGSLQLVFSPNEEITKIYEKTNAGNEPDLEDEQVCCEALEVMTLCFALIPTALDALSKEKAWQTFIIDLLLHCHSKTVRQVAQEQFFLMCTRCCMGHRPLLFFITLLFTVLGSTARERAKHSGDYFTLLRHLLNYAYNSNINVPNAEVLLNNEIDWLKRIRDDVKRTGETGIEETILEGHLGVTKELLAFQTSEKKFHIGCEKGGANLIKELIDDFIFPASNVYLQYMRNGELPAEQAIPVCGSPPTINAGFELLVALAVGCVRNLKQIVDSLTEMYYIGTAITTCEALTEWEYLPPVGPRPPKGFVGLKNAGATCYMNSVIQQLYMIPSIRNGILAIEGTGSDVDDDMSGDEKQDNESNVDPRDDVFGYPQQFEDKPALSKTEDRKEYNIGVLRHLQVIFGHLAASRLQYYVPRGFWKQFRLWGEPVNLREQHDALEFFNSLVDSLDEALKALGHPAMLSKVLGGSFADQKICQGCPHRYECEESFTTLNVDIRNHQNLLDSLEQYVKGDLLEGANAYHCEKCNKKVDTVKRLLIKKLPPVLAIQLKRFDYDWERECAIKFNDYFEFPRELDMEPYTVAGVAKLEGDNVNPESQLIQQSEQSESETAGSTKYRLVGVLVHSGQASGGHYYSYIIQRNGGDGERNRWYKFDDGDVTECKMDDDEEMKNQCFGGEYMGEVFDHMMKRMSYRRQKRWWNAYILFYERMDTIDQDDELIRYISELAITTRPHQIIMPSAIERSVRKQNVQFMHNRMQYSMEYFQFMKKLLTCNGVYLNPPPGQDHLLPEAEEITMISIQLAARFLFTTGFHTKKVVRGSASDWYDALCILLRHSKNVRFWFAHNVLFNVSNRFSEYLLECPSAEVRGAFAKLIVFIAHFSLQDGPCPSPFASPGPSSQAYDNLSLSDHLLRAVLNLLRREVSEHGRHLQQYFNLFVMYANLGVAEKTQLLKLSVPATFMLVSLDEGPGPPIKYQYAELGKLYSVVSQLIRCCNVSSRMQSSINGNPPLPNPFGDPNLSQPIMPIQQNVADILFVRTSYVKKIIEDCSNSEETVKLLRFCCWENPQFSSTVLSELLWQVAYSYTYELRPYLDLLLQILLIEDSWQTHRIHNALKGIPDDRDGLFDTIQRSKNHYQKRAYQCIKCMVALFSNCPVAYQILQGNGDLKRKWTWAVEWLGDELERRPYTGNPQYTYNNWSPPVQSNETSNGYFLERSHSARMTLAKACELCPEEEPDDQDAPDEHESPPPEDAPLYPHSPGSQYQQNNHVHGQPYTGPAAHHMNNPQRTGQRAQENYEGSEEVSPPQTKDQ
Outline: as §1

UniProt O00487 = molecular target: UniProt O00487
Sequence of UniProt O00487 (O00487 whole entry): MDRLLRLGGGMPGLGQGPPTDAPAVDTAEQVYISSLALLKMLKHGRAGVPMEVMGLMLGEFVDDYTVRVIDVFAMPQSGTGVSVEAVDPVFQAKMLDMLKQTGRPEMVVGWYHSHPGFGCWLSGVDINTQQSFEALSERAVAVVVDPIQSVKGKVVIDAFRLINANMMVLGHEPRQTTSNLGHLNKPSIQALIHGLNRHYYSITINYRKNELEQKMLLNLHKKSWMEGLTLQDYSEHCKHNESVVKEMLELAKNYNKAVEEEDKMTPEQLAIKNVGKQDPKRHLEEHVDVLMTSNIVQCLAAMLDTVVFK
Outline: as §1

Measured: log2 ratio of Biotin-Ahx-Ub-VS probe labelling

Cl.O=C(CCl)N1CCn2cncc2C1
inactive: USP42 0.404 | USP46 -0.137 | USP47 0.174 | USP48 -0.0876 | USP5 -0.362 | USP54 0.158 | USP7 -0.527 | USP8 -0.217 | USP9X -0.0687 | UniProt O00487 -0.0669
